PLK1 PBD inh: PLK1 (human) polo-box domain binding inhibition; P53350; Plk1 PBD binding of FITC phosphopeptide, fluorescence polarization; Potency, µM, without a hit: max response, negative = inhibition, most hits filed as inhibitors; 2.8% of 360,000 active; AID 720504; also: series mostly up to about 57 µM; nearly all actives have a fitted effect of over 65% in size
RORgamma inh: ROR gamma (mouse) transcription inhibition; P51450; AID 2551; 5.4% of 310,000 active; Potency, µM (titrated, usually from 53.6 µM), inactives show top-dose activity change, negative = inhibition, actives largely listed as inhibitors; Drosophila S2 Gal4-RORgamma UAS-luciferase reporter, 20 h; also: nearly all actives have a fitted effect of over 60% in size
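ROR gamma transcriptional activity was tracked as Gal4-UAS luciferase output in stably transfected Drosophila Schneider cells, with compound added 1 hr before 700 uM copper sulfate induction and a 20 hr ambient-temperature incubation.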
Sfp PPTase inh: Sfp phosphopantetheinyl transferase inhibition; Q9F4F7; Biochemical Sfp PPTase activity, qHTS; Potency, µM, for the others: largest response in the series, negative = inhibition, most hits filed as inhibitors; 3.5% of 310,000 active; AID 1490;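 also: the enzyme is Sfp with the accession as filed and its product quenches rhodamine fluorescence; 0% = enzyme reaction without inhibitor and -100% = no enzyme wells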
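Buffer: 50 mM Hepes-Na pH 7.6, 10 mM MgCl2, 0.01% Nonidet P-40, 0.01% BSA. Enzyme 15 nM, pre-exposed to compound 15 min; substrates then added and fluorescence change tracked over 30 min.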
Gal4-VP16 FLuc: Gal4-VP16 reporter inhibition counter-screen. Drosophila S2 Gal4-VP16 UAS-luciferase, luminescence, 20 h. Potency, µM (doses to about 53.6 µM), inactives show at the highest dose activity, negative = inhibition, hits mostly inhibitors. 3.5% of 310,000 active. AID 2546;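 also: Gal4-VP16 expression switched on by copper sulfate through the metallothionein promoter; nearly all actives have a fitted effect of over 50% in size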
ALDH1A1 block: inhibitors of human aldehyde dehydrogenase 1A1; Potency, µM (titrated, usually from 75.3 µM), for inactives: at the highest dose activity, negative = inhibition, hits mostly inhibitors; AID 1030; Purified ALDH1A1, NADH fluorescence, propionaldehyde substrate; 7.3% of 220,000 active; P00352; active = well fitted inhibition curve with a large enough effect, not every such curve was filed as active; inconclusive = small, poorly fitted or top-dose-only effect, or another doubt; inactive = no such curve, though single readings can be large or run the other way;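 also: plate controls were no enzyme wells and a reference inhibitor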
Target sequence (P00352 whole entry, looked up): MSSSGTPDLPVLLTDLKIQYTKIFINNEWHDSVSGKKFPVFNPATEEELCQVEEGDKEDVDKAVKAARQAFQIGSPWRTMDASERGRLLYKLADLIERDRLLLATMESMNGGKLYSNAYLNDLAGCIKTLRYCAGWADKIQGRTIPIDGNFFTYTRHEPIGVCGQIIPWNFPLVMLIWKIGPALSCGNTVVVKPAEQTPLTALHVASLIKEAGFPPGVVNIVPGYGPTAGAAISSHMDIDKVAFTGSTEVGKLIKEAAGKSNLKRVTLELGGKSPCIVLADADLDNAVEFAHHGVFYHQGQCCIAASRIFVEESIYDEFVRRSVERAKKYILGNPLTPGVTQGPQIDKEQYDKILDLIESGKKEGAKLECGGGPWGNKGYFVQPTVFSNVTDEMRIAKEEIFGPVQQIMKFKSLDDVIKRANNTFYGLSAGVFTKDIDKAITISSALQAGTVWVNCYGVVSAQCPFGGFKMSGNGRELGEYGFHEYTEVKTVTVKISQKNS
An asterisk follows results filed as active; u = inconclusive; x = not tested or not shown; ! = a repeat was not active; [ ] = dose if it differs, or a comment. A selection: hits, their analogues and other compounds. The true share with any hit is near 12%. Unless noted, calls follow the shape of the dose curve; as a rule, active = well fitted curve in the direction sought with a large enough effect; inconclusive = small, poorly fitted or top-dose-only effect, or another doubt; inactive = no such curve, though single readings can be large; an effect the other way counts as inactive or inconclusive. Unless noted, % is scaled to controls: 0 for no effect and ±100 for the full control effect; potency is read from the fitted curve at half-maximal effect.

SMILES	PLK1 PBD inh	RORgamma inh	Sfp PPTase inh	Gal4-VP16 FLuc	ALDH1A1 block
S=C(NCCNC(=S)Nc1ccccc1)Nc1ccccc1	10%	-37%[1.91 µM]	16%	0%	x
CC(=O)c1ccc(N2CCN(S(=O)(=O)c3cccc4nsnc34)CC2)cc1	27µM*	0%	14%	-3%	-6%
CCOC(=O)c1sc(NNC(=O)c2ccc(C)cc2)nc1C	-4%	0.79µM*	6%	u	x
CO[C@@H]1COC(=O)CCC[C@@H](C)[C@H](OC)COC(=O)CCC[C@H]1C	x	-12%[10 µM]	15%	-15%[10 µM]	3%[13.5 µM]
CN1CCN(c2ncc3nc(-c4cn(C)c5ccccc45)c(=O)n(C)c3n2)CC1	x	u	16%	u	u
CN[C@@H](CO)C(=O)NC[C@H]1O[C@@H](n2cnc3c(=O)[nH]c(N)nc32)[C@H](O)[C@@H]1O	-1%	x	x	x	x
Cc1nn(CC(O)COc2ccc3c(c2)CCC3)c(C)c1C (stereo not given)	3.4µM*	7%	24%	8%	-5%
CCOC(=O)c1c(NC(=O)C2CCCO2)sc(C(=O)OC(C)(C)C)c1C (stereo not given)	6µM*	1%	45µM*	-10%	14µM*
COc1ccc2nc3ccccc3nc2c1N	-21%	u	4.5µM*	16µM*	x
Fc1ccc(-n2c(-c3ccco3)n[nH]c2=S)cc1	-7%	u	79µM*	u	x
COc1ccc(/C(N)=N/OC(=O)Cc2cccs2)cc1OC	2%	43%	79µM*	-23%	u
N/N=C1/c2ccccc2N[C@H]1OC(=O)Nc1ccccc1	x	x	x	x	-11%[13.5 µM]
COc1ccc(NC(=O)CN2CCN(CC(=O)Nc3ccc4c(c3)OCO4)CC2)cc1	0%	18%	13%	1%	6.3µM*
O=C(CSc1nc2ccc([N+](=O)[O-])cc2s1)c1ccc2ccccc2c1	-14%	-10%	6%	8%	11µM*!
Fc1cc(NC(=S)NCc2ccc(CNC(=S)Nc3ccc(Cl)c(F)c3)cc2)ccc1Cl	-13%	-33%	18%	-10%	x
O=C(NCCN1CCC(n2c(=O)[nH]c3ccccc32)CC1)c1ccc(F)cc1Cl	-9%	x	x	x	x
Cc1ccsc1C1C(C#N)=C(N)OC2=C1C(=O)CCC2 (stereo not given)	u	u	56µM*	u	5%
CCOC(=O)CC(=O)CSc1nc(-c2ccccc2)cc(-c2ccccc2)c1C#N	-10%	-16%	-11%	-12%	u
CCOc1ccc(OCC)c(C2C(C#N)=C(N)N(c3cccnc3)C3=C2C(=O)CC(C)(C)C3)c1 (stereo not given)	-7%	11%	32µM*	5%	3.5µM*
NC(=S)c1ccc[n+]([C@@H]2O[C@@H](COP(=O)([O-])OP(=O)(O)OC[C@H]3O[C@@H](n4cnc5c(N)ncnc54)[C@H](OP(=O)(O)O)[C@H]3O)C(O)C2O)c1 (stereo not given in full)	x	x	x	x	28µM*
COC(=O)CCCNS(=O)(=O)c1ccc2ccccc2c1	-11%	-3%	19%	1%	u
COC(Cn1cc(C)c(=O)[nH]c1=O)OC	-1%	1%	-2%	7%	8%
CC(C)=NOC[C@@H](O)COCc1ccco1	x	4%[10 µM]	2%	0%[10 µM]	-5%[13.5 µM]
O=C(NCc1cccs1)c1ccc2sc([C@@H]3O[C@H](CO)[C@H](O)[C@H](O)[C@H]3O)nc2c1	2%	x	x	x	x
CCOC(=O)[C@]12CCCC=C1N(Cc1ccc(Cl)cc1Cl)C(=O)[C@H](CC(=O)N1CCN(C(=O)c3ccco3)CC1)C2	4%	x	x	x	x
SMILES	PLK1 PBD inh	RORgamma inh	Sfp PPTase inh	Gal4-VP16 FLuc	ALDH1A1 block
CCC/C=C(\CCC)C(NC(=O)Oc1ccc(F)cc1)c1ccc(C(=O)OC)cc1 (stereo not given)	x	3%	14%	-1%	5%
CCc1nc2ccc(C(=O)Nc3ccc4c(c3)OCC(=O)N4)cn2c1N(C)C(=O)C1CCCCC1	-3%	x	x	x	x
COc1cccc(NC(=S)N2CCCC2)c1	-2%	5%	-6%	2%	12%
COc1ccc(NS(=O)(=O)c2ccc(NC(=O)c3ccccc3)cc2)nn1	15µM*	31%	15%	-10%	11%
NCCSSCCN	u	7%	45µM*!	14%	-1%[13.5 µM]
COc1ccc(OC)c(CN2C(=O)CSCC2(C)C(=O)NC(C)C)c1 (stereo not given)	-9%	x	x	x	x
Fc1ccc(-c2csc3ncnc(Cl)c23)cc1	21µM*	u	-3%	u	u
O=C(CCSc1ccccc1)Nc1ccc(S(=O)(=O)Nc2ncccn2)cc1	-17%	5%	8%	2%	6%
Cn1c(=O)c(Oc2ccc(Cl)cc2)c(O)c2ccccc21	-9%	12%	13%	-1%	u
Cc1nc(N2CCN(Cc3ccc(Cl)cc3)CC2)c2oc3ccccc3c2n1	4%	-35%	22µM*	-5%	x
CCOC(=O)N1CCN(C(=O)C2CCN(Cc3ccc(O)c(OCC)c3)CC2)CC1	1%	-3%	19%	6%	u
O=C(COc1ccc(/C=N/NC(=O)c2cc3ccccc3o2)cc1Cl)Nc1ccccc1	-14%	1.3µM*	u	0.89µM*	u
O=C(Nc1ccc(O)c(-c2nc3ccccc3o2)c1)C1(c2ccccc2)CCCC1	-9%	5.6µM*	14%	8.9µM*	0%
CC1(C(=O)Nc2ccc(Cl)c(C(F)(F)F)c2)Cc2c(-c3ccc4c(c3)OCO4)ccnc2O1 (stereo not given)	-7%	x	x	x	x
Fc1ccc2c(c1)C(c1ccncc1)=NNC(c1ccccc1)=N2	-1%	10µM*	-10%	u	-1%
NC(=S)N=Nc1c(O)[nH]c2ccc(F)cc12	0%	4.5µM*	u	u	u
O=C(N/N=C/c1cccc(O)c1)c1ccccc1O	-9%	u	15%	-3%	x
COc1cc(CNc2ncnc3ccc(-c4c(C)noc4C)cc23)cc(OC)c1OC	x	20%	9%	-4%	x
OCCNCCOc1ccccc1-c1ccccc1	-6%	-9%	2%	0%	-12%
Cc1c(C(=O)c2ccc(Cl)cc2Cl)cnc2cc3c(cc12)OCO3	30µM*	139%	-4%	u	-1%
O=C(COc1ccc(-c2nnc(N3CCCCC3)c3ccccc23)cc1)N1CCCCC1	-11%	u	1%	u	6%
O=C1c2ccccc2S(=O)N1c1cccc(F)c1 (stereo not given)	24µM*	x	x	x	x
Clc1ccccc1COc1ccccc1-c1nnco1	-21%	11µM*	17%	u	-9%
CC(C)C[C@@H](CC(=O)N[C@@H](CCCN)CC(=O)N[C@@H]1CCCC[C@H]1C(=O)N[C@H](CC(=O)N[C@@H](CCC(=O)O)CC(=O)O)CC(C)C)NC(=O)[C@@H]1CNCC[C@H]1N	x	-28%	-22%	-1%	u
COC(=O)/C=C/c1cccc(N(Cc2ccc(-c3ccc(N(C)C)cc3)cc2)C(=O)C2CCCCC2)c1	x	7%	-11%	-3%	x

Screening results from PubChem BioAssay.
